Compounds with a hit are over-represented: about 3.1% of the library has one in this group of screens.
Anthrax LF prot: anthrax lethal factor protease inhibition | 360,000 compounds, 0.12% hits | AID 588501 | inhibition, % at 10 µM | multiplex microsphere protease cleavage assay, LF
BoNT A protease: blocks Botulinum neurotoxin A light chain protease. multiplex microsphere protease substrate cleavage, flow cytometry. inhibition, % at 10 µM. 360,000 compounds, 0.17% hits
Bead autofluor: counter-screen for toxin protease inhibitors: compound fluorescence | compound autofluorescence counterscreen, microsphere flow cytometry; stronger effect = higher value | fluorescence intensity (no concentration beside the values) | 360,000 compounds, 3.1% hits; in the data active means fluorescence intensity above about 16000; inconclusive means no clear call, values can overlap the other calls
PriA SSB inh: inhibitors of Klebsiella pneumoniae PriA binding to SSB C-terminal tail. AlphaScreen SSBct-PriA binding, biotinylated peptide. inhibition, % at 33 µM. 430,000 compounds, 0.6% hits. AID 1272365; in the data active means inhibition mostly above about 37%, no sharp cut-off; inactive means mostly below about 20%
BoNT F protease: blocks Botulinum neurotoxin F light chain protease. Multiplex microsphere protease cleavage assay, flow cytometry. inhibition, % at 10 µM. 360,000 compounds, 0.22% hits; in the data active means inhibition above about 35%, passing the limit was not always enough; inconclusive means no clear call, values can overlap the other calls
A number is an active result; - = inactive; ? = inconclusive; . = no result shown. Unless noted, no stated cut-off is given here; in the data, active means inhibition above about 30%; inconclusive means no clear call, values can overlap the other calls; inactive means below that.

SMILES | Anthrax LF prot | BoNT A protease | Bead autofluor | PriA SSB inh | BoNT F protease
CC(C)(C)C(=O)NC(C#N)=C(Cl)Cl | . | . | . | - | .
CCCC(=O)NC(Nc1ccc(S(=O)(=O)Nc2cc(C)on2)cc1)(C(=O)OCC)C(F)(F)F (stereo not given) | - | - | - | - | -
Cc1cccc(-n2ncc3c(N)ncnc32)c1 | - | - | - | - | -
CCSc1nnc([C@H](Cc2ccccc2)NC(=O)OC(C)(C)C)o1 | - | - | 23861 | - | -
Cc1ccc(-c2ccc(=O)n(Cc3cccnc3)n2)cc1C | . | . | . | - | .
Cc1c(/C=N/NC(=O)c2cc(=O)[nH]c(=O)[nH]2)c2ccccn2c1C(=O)c1ccccc1 | - | - | 19024 | . | -
Cc1ccc(CNC(=O)C2CC(=O)N(CCC(C)C)C2)cc1 (stereo not given) | - | - | - | - | -
C=CCn1c(SCc2nc3ccccc3[nH]2)nnc1-c1ccc(OC)cc1 | - | - | 20347 | - | -
O=C(NCc1c(F)cccc1F)c1ncc(-c2ccc(Cl)cc2)o1 | . | . | . | - | .
CS(=O)(=O)N1CCC(CNC(=O)c2ccc3nsnc3c2)CC1 | . | . | . | - | .
CN(CCc1ccccn1)C(=S)Nc1ccc(Cl)c(Cl)c1 | - | - | - | - | -
Cc1ccc(-n2c(O)c(/C=C3/C(c4ccccc4)=Nc4ccccc43)c(=O)[nH]c2=O)cc1 | - | - | - | . | -
COC(=O)c1ccc2oc(=O)c(S(=O)(=O)N3CCN(C)CC3)cc2c1 | . | . | . | - | .
O=C1N/C(=C\c2ccc(O)cc2)C(=O)c2ccccc21 | - | - | 19019 | - | -
CC(C)OC(=O)CC(=O)CSc1nc2c(c(-c3cccs3)c1C#N)CCC2 | - | 30 | - | - | -
CCN(C(=O)Cc1c(C(=O)O)[nH]c2ccccc12)c1cc(OC)ccc1OC | - | - | 20129 | - | -
Cc1nc(C)c(C(=O)NCc2cccnc2-c2cccs2)s1 | . | . | . | - | .
COC(=O)c1ccc(N2CCC(C)CC2)c(N)c1 | - | - | 22414 | - | -
CC(C)(C)c1ccc(Cn2nnc3c(=O)[nH]c(C4CCN(C(=O)Cc5cccs5)CC4)nc32)cc1 | - | - | 20958 | - | -
CCN(c1ccc(NC(=O)COC(=O)c2ccc(S(=O)(=O)N3CCCC3)cc2)cc1)C(C)C | - | - | 24507 | - | -
COc1ccc(N2C(=O)CC(N3CCC(O)(c4ccc(Cl)cc4)CC3)C2=O)cc1 (stereo not given) | - | ? | 16898 | - | -
Cc1ccc(C(=O)OCC(=O)N2CCOCC2)cc1 | - | - | - | - | -
CCn1c(COc2ccc(Cl)c(C)c2)nnc1SCC(=O)N1CCCC1 | - | ? | 20792 | - | -
Cc1ccc(S(=O)(=O)N2CCC(C(=O)Nc3c4c(nn3C)CCC4)CC2)cc1 | . | . | . | - | .
CCn1c(SCC(=O)Nc2ccccc2C(=O)OC)nnc1-c1ccc(N)cc1 | - | - | 23878 | - | -
SMILES | Anthrax LF prot | BoNT A protease | Bead autofluor | PriA SSB inh | BoNT F protease
Cc1onc(-c2ccccc2)c1C(=O)NC(=S)NNC(=O)c1ccccc1O | - | - | - | 64.1 | -
O=C(CCc1ccccc1)c1ccc2c(c1)OCCCO2 | - | ? | 19780 | - | -
NC(=O)[C@@H]1Cc2ccccc2N1C(=O)c1cc2ccccc2o1 | . | . | . | - | .
O=C(NC1CSCC1OC(=O)c1ccccc1)c1ccccc1 (stereo not given) | - | - | - | - | -
CC(C)Oc1cccc(-c2cc(C(=O)N3CCN(c4ncccn4)CC3)c3ccccc3n2)c1 | - | ? | 23367 | . | -
Clc1nc(-c2ccccc2)cc(-c2ccc(Br)cc2)n1 | - | - | 23930 | - | -
O=C(NCC1CCN(c2ccncc2)CC1)Nc1ccccc1Cl | . | . | . | - | .
Cn1cc(SCc2ccc([N+](=O)[O-])cc2)c2ccccc21 | . | . | . | - | .
COc1cccc(N2C[C@@H](C(=O)NCc3nn(C)c4c3CCCC4)CC2=O)c1 | . | . | . | - | .
CC(=NNc1nc2ccccc2s1)c1ccncn1 | - | - | - | - | -
CC(=O)Nc1ccc(Nc2nnc(-c3ccc(C)c(S(=O)(=O)NCC4CCCO4)c3)c3ccccc23)cc1 (stereo not given) | - | - | - | - | -
COc1cc(C(=O)Nc2cccc(-c3ccc4nncn4n3)c2)c([N+](=O)[O-])cc1OC | . | . | . | - | .
COCCn1c(=S)[nH]c2cc(C(=O)N3CCN(c4ccccc4OC)CC3)ccc2c1=O | - | ? | 22207 | - | -
COc1ccc(CNC(=O)c2cc(-c3cccs3)on2)cc1 | - | - | - | - | -
O=C(NNC(=O)C1CCCO1)c1ccc(Cl)cc1 (stereo not given) | - | - | - | - | 37
Cc1cc(S(=O)(=O)NCC(C)C)ccc1OCC(=O)NCc1ccccn1 | - | - | 21787 | - | -
CCOC(CCNC(=O)c1cn(C)c(=O)c2c1c1ccccc1n2C)OCC | 69.3 | - | - | - | 89.1
CCOc1ccc(-c2nc(NC(=O)C3CCN(S(C)(=O)=O)CC3)sc2C)cc1 | . | . | . | - | .

Source: PubChem
